# According to PubChem BioAssay (NCI):
# About 79,000 compounds went through this panel and 15% of them were active in at least one assay; those are over-represented in the sample as a whole. Unmarked numbers belong to inactive results. Calls of active or inactive are those of the source. No stated cut-off is given here; in the data, active means growth inhibition above about 70%; inactive means the rest.
# Assays:
# [1] = NCI Yeast Anticancer Drug Screen. Data for the rad52 strain (AID 147);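 further: 0% = growth of vehicle-treated control cultures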; conditions: S. cerevisiae rad52 mutant growth inhibition, hits give high values
# In short: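 Measured: yeast growth inhibition. System: strain with a defined DNA damage repair alteration. Reference: vehicle-treated control cultures.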
# [2] = NCI Yeast Anticancer Drug Screen. Data for the rad50EPP+ strain (AID 151);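 further: 0% = growth of vehicle-treated control cultures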; conditions: S. cerevisiae rad50 mutant strain, hits give high values
# In short: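 One strain with a rad50 alteration (rad50EPP+) was compound-treated, its growth then compared to that of vehicle controls.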
# [3] = NCI Yeast Anticancer Drug Screen. Data for the mgt1 strain (AID 153); conditions: S. cerevisiae mgt1 mutant growth inhibition, hits give high values
# In short: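 After exposure of the mgt1 yeast mutant to compound, growth was measured and reported as inhibition compared with vehicle controls.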
# [4] = NCI Yeast Anticancer Drug Screen. Data for the rad50 strain (AID 155);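 further: 0% = growth of vehicle-only cultures of the same strain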; conditions: S. cerevisiae rad50 strain growth inhibition, hits give high values
# In short: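 Vehicle-treated cultures provide the reference for the growth inhibition reported for compound-exposed, repair-deficient yeast.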
# [5] = NCI Yeast Anticancer Drug Screen. Data for the mec2-1 strain (AID 157); conditions: S. cerevisiae mec2-1 strain, hits give high values
# In short: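 Test agents were screened against the mec2-1 yeast strain, with defined DNA repair or cell cycle alteration. Growth was scored as inhibition against vehicle-only controls.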
# [6] = NCI Yeast Anticancer Drug Screen. Data for the rad14 strain (AID 159);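 further: 0% = growth of vehicle-treated control cultures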; conditions: S. cerevisiae rad14 strain growth inhibition, hits give high values
# In short: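 Inhibition of growth is reported for a repair-deficient yeast mutant following compound treatment, calculated relative to cultures that received vehicle.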
# [7] = NCI Yeast Anticancer Drug Screen. Data for the sgs1 mgt1 strain (AID 161);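 further: 0% = growth of cultures given vehicle only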; conditions: S. cerevisiae sgs1 mgt1 strain, hits give high values
# In short: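 Genetically altered yeast, compound exposure, growth inhibition relative to vehicle.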
# [8] = NCI Yeast Anticancer Drug Screen. Data for the CLN2oe strain (AID 163);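 further: 0% = growth of vehicle-only control cultures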; conditions: S. cerevisiae CLN2oe strain, hits give high values
# In short: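 Here, growth inhibition in a cell-cycle-altered yeast strain after compound exposure was quantified against vehicle control growth.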
# [9] = NCI Yeast Anticancer Drug Screen. Data for the cln2 rad14 strain (AID 165);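 further: 0% = growth equal to vehicle treated cultures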; conditions: S. cerevisiae cln2 rad14 strain, hits give high values
# In short: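 Growth of compound-exposed yeast (cln2 rad14 genotype) measured and expressed as inhibition relative to vehicle.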
# [10] = NCI Yeast Anticancer Drug Screen. Data for the bub3 strain (AID 167); conditions: S. cerevisiae bub3 mutant strain, hits give high values
# In short: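 Mutant yeast screening strain plus compound; vehicle-treated cultures serve as the 0% inhibition reference.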
# [11] = NCI Yeast Anticancer Drug Screen. Data for the wt2 strain (AID 169); conditions: S. cerevisiae wt2 strain growth inhibition, hits give high values
# In short: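 Genetically defined yeast strains from a DNA-repair/cell-cycle panel were used. Compound-exposed yeast growth was measured, and the inhibition was calculated relative to vehicle treatment.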
# [12] = NCI Yeast Anticancer Drug Screen. Data for the mlh1 strain (AID 171);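 further: 0% = growth of vehicle-treated control cultures of the same strain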; conditions: S. cerevisiae mlh1 strain growth inhibition, hits give high values
# In short: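 Here the genetically defined yeast mutant is grown with each compound, and the extent to which its growth falls below that of vehicle-exposed cells is reported.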
# [13] = NCI Yeast Anticancer Drug Screen. Data for the sgs1 strain (AID 173);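 further: 0% = growth of vehicle-only control cultures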; conditions: S. cerevisiae sgs1 mutant, hits give high values
# In short: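 Relative growth inhibition, referenced to vehicle, was determined in a yeast strain with a defined alteration affecting DNA damage repair or cell cycle control after compound exposure.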
# [14] = NCI Yeast Anticancer Drug Screen. Data for the mlh1 rad18 strain (AID 175); conditions: S. cerevisiae mlh1 rad18 strain growth inhibition, hits give high values
# In short: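 In this whole-cell yeast screen, a strain with altered DNA damage repair is challenged with compound, and its growth is measured against matched vehicle-treated controls.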
# [15] = NCI Yeast Anticancer Drug Screen. Data for the rad18 strain (AID 177); conditions: S. cerevisiae rad18 mutant growth inhibition, hits give high values
# In short: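 Screen uses a yeast strain with a defined lesion in DNA damage repair; compound effect is read as loss of growth compared to untreated vehicle cultures.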
# [16] = NCI Yeast Anticancer Drug Screen. Data for the wt1 strain (AID 149);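 further: 0% = growth of vehicle-treated wt1 cultures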; conditions: S. cerevisiae wt1 strain (SPY 50644) growth inhibition, hits give high values
# In short: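 Each compound is tested on wt1 yeast and the loss of growth versus vehicle gives the inhibition value.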
# [17] = at 5.0 µM (retest, dose inferred, filed as 0.5)
# [18] = at 50.0 µM (retest, dose inferred, filed as 5.0)
structure (smiles),measurement,setting,value
CC(C)C(c1ccccc1)c1ccccc1,growth inhibition,[1]; at 1.2 µM,4%
same,growth inhibition,[1]; at 3.7 µM,9%
same,growth inhibition,[1]; at 11.0 µM,9%
same,growth inhibition,[1]; at 33.0 µM,8%
same,growth inhibition,[1]; at 100.0 µM,77% (active)
same,growth inhibition,[2]; at 1.2 µM,3%
same,growth inhibition,[2]; at 3.7 µM,6%
same,growth inhibition,[2]; at 11.0 µM,14%
same,growth inhibition,[2]; at 33.0 µM,43%
same,growth inhibition,[2]; at 100.0 µM,93% (active)
same,growth inhibition,[3]; at 1.2 µM,0%
same,growth inhibition,[3]; at 3.7 µM,0%
same,growth inhibition,[3]; at 11.0 µM,-1%
same,growth inhibition,[3]; at 33.0 µM,-6%
same,growth inhibition,[3]; at 100.0 µM,55%
same,growth inhibition,[4]; at 1.2 µM,1%
same,growth inhibition,[4]; at 3.7 µM,18%
same,growth inhibition,[4]; [17],-144%
same,growth inhibition,[4]; at 11.0 µM,9%
same,growth inhibition,[4]; at 33.0 µM,10%
same,growth inhibition,[4]; [18],70% (active)
same,growth inhibition,[4]; at 50.0 µM,10%
same,growth inhibition,[4]; at 100.0 µM,93% (active)
same,growth inhibition,[5]; at 1.2 µM,2%
same,growth inhibition,[5]; at 3.7 µM,3%
same,growth inhibition,[5]; [17],-50%
same,growth inhibition,[5]; at 11.0 µM,-10%
same,growth inhibition,[5]; at 33.0 µM,1%
same,growth inhibition,[5]; [18],-32%
same,growth inhibition,[5]; at 50.0 µM,49.4%
same,growth inhibition,[5]; at 100.0 µM,99% (active)
same,growth inhibition,[6]; at 1.2 µM,-1%
same,growth inhibition,[6]; at 3.7 µM,-5%
same,growth inhibition,[6]; at 11.0 µM,2%
same,growth inhibition,[6]; at 33.0 µM,7%
same,growth inhibition,[6]; at 100.0 µM,70% (active)
same,growth inhibition,[7]; [17],-54%
same,growth inhibition,[7]; [18],-37%
same,growth inhibition,[7]; at 50.0 µM,52.2%
same,growth inhibition,[8]; at 1.2 µM,-5%
same,growth inhibition,[8]; at 3.7 µM,-1%
same,growth inhibition,[8]; at 11.0 µM,2%
same,growth inhibition,[8]; at 33.0 µM,1%
same,growth inhibition,[8]; at 100.0 µM,69%
same,growth inhibition,[9]; [17],-52%
same,growth inhibition,[9]; [18],-33%
same,growth inhibition,[9]; at 50.0 µM,16%
same,growth inhibition,[10]; at 1.2 µM,-6%
same,growth inhibition,[10]; at 3.7 µM,1%
same,growth inhibition,[10]; [17],-67%
same,growth inhibition,[10]; at 11.0 µM,-4%
same,growth inhibition,[10]; at 33.0 µM,-4%
same,growth inhibition,[10]; [18],44%
same,growth inhibition,[10]; at 50.0 µM,-0.75%
same,growth inhibition,[10]; at 100.0 µM,66%
same,growth inhibition,[11]; at 1.2 µM,-2%
same,growth inhibition,[11]; at 3.7 µM,-2%
same,growth inhibition,[11]; at 11.0 µM,-1%
same,growth inhibition,[11]; at 33.0 µM,1%
same,growth inhibition,[11]; at 100.0 µM,56%
same,growth inhibition,[12]; at 1.2 µM,3%
same,growth inhibition,[12]; at 3.7 µM,0%
same,growth inhibition,[12]; at 11.0 µM,0%
same,growth inhibition,[12]; at 33.0 µM,2%
same,growth inhibition,[12]; at 100.0 µM,60%
same,growth inhibition,[13]; at 1.2 µM,-1%
same,growth inhibition,[13]; at 3.7 µM,-3%
same,growth inhibition,[13]; at 11.0 µM,-3%
same,growth inhibition,[13]; at 33.0 µM,-3%
same,growth inhibition,[13]; at 100.0 µM,99% (active)
same,growth inhibition,[14]; [17],-113%
same,growth inhibition,[14]; [18],-101%
same,growth inhibition,[14]; at 50.0 µM,29.2%
same,growth inhibition,[15]; at 1.2 µM,3%
same,growth inhibition,[15]; at 3.7 µM,-1%
same,growth inhibition,[15]; at 11.0 µM,3%
same,growth inhibition,[15]; at 33.0 µM,3%
same,growth inhibition,[15]; at 100.0 µM,59%
Cc1c(Cl)c(C)c(Cl)c(O)c1Cl,growth inhibition,[1]; at 1.2 µM,17%
same,growth inhibition,[1]; at 3.7 µM,7%
same,growth inhibition,[1]; at 11.0 µM,28%
same,growth inhibition,[1]; at 33.0 µM,79% (active)
same,growth inhibition,[1]; at 100.0 µM,98% (active)
same,growth inhibition,[16]; at 1.2 µM,11%
same,growth inhibition,[16]; at 3.7 µM,9%
same,growth inhibition,[16]; at 11.0 µM,13%
same,growth inhibition,[16]; at 33.0 µM,80% (active)
same,growth inhibition,[16]; at 100.0 µM,98% (active)
same,growth inhibition,[4]; at 1.2 µM,-14%
same,growth inhibition,[4]; at 3.7 µM,-21%
same,growth inhibition,[4]; [17],45%
same,growth inhibition,[4]; at 11.0 µM,-8%
same,growth inhibition,[4]; at 33.0 µM,92% (active)
same,growth inhibition,[4]; [18],95% (active)
same,growth inhibition,[4]; at 50.0 µM,92.9% (active)
same,growth inhibition,[4]; at 100.0 µM,98% (active)
same,growth inhibition,[5]; at 1.2 µM,-19%
same,growth inhibition,[5]; at 3.7 µM,7%
same,growth inhibition,[5]; [17],51%
same,growth inhibition,[5]; at 11.0 µM,-7%
same,growth inhibition,[5]; at 33.0 µM,79% (active)
same,growth inhibition,[5]; [18],96% (active)
same,growth inhibition,[5]; at 50.0 µM,93.2% (active)
same,growth inhibition,[5]; at 100.0 µM,99% (active)
same,growth inhibition,[6]; at 1.2 µM,5%
same,growth inhibition,[6]; at 3.7 µM,6%
same,growth inhibition,[6]; at 11.0 µM,11%
same,growth inhibition,[6]; at 33.0 µM,95% (active)
same,growth inhibition,[6]; at 100.0 µM,99% (active)
same,growth inhibition,[7]; [17],2%
same,growth inhibition,[7]; [18],99% (active)
same,growth inhibition,[7]; at 50.0 µM,90.8% (active)
same,growth inhibition,[8]; at 1.2 µM,8%
same,growth inhibition,[8]; at 3.7 µM,-11%
same,growth inhibition,[8]; at 11.0 µM,29%
same,growth inhibition,[8]; at 33.0 µM,88% (active)
same,growth inhibition,[8]; at 100.0 µM,99% (active)
same,growth inhibition,[10]; at 1.2 µM,-17%
same,growth inhibition,[10]; at 3.7 µM,-2%
same,growth inhibition,[10]; [17],27%
same,growth inhibition,[10]; at 11.0 µM,12%
same,growth inhibition,[10]; at 33.0 µM,76% (active)
same,growth inhibition,[10]; [18],100% (active)
same,growth inhibition,[10]; at 50.0 µM,93% (active)
same,growth inhibition,[10]; at 100.0 µM,100% (active)
same,growth inhibition,[11]; at 1.2 µM,-25%
same,growth inhibition,[11]; at 3.7 µM,-20%
same,growth inhibition,[11]; at 11.0 µM,14%
same,growth inhibition,[11]; at 33.0 µM,92% (active)
same,growth inhibition,[11]; at 100.0 µM,99% (active)
same,growth inhibition,[12]; at 1.2 µM,8%
same,growth inhibition,[12]; at 3.7 µM,-4%
same,growth inhibition,[12]; at 11.0 µM,29%
same,growth inhibition,[12]; at 33.0 µM,91% (active)
same,growth inhibition,[12]; at 100.0 µM,99% (active)
same,growth inhibition,[14]; [17],33%
same,growth inhibition,[14]; [18],97% (active)
same,growth inhibition,[14]; at 50.0 µM,72.2% (active)
same,growth inhibition,[15]; at 1.2 µM,-26%
same,growth inhibition,[15]; at 3.7 µM,-4%
same,growth inhibition,[15]; at 11.0 µM,-25%
same,growth inhibition,[15]; at 33.0 µM,65%
same,growth inhibition,[15]; at 100.0 µM,97% (active)
